This passage reports outcome and AC50 results from PubChem BioAssay (EPA / NIEHS).

SMILES strings stand for the structures. Records with an inconclusive call do not appear. Calls of active or inactive are those of the source. The calls were made as follows: active = hit-call score of the fitted dose curve at least 0.9, where 1 is the maximum; inconclusive = response in the unintended direction; inactive = score below 0.9.

The target of assay [1] is human Protein Tyrosine Phosphatase Non-receptor Type 6 (PTPN6), PTPN6 (gene 5777) (UniProt P29350). Briefly: NVS_ENZ_hPTPN6: NovaScreen (NVS) Enzymatic Assay for human Protein Tyrosine Phosphatase Non-receptor Type 6 (PTPN6) (AID 2283210). The method in brief: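 Recombinant human PTPN6 from SF9 cells, enzyme activity followed by fluorescence after mobility-shift separation of substrate and product at 1.33 h. Chemicals first tested at a single 25 uM in duplicate, then confirmed across concentration series; loss of signal relative to DMSO.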

Assay [2] addresses Tyrosine-protein phosphatase non-receptor type 12 (Homo sapiens) (UniProt Q05209). Nature of the assay: NVS_ENZ_hPTPN12: NovaScreen (NVS) Enzymatic Assay for human Protein Tyrosine Phosphatase Non-receptor Type 12 (PTPN12) (AID 2283204). Put shortly:
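Single-concentration duplicates (25 uM) preceded singleton concentration-response up to 50 uM for chemicals passing threshold. Cell-free recombinant PTPN12 activity was read 1.33 h after dosing via fluorescence after mobility-shift separation; loss of signal versus DMSO.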

Assay [3] concerns the target human Protein Tyrosine Phosphatase Non-receptor Type 9 (PTPN9), PTPN9 (gene 5780) (UniProt P43378). Briefly: NVS_ENZ_hPTPN9: NovaScreen (NVS) Enzymatic Assay for human Protein Tyrosine Phosphatase Non-receptor Type 9 (PTPN9) (AID 2283209). Put shortly:
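Sf9-expressed enzyme in a cell-free assay, fluorescence read 1.33 h after dosing with mobility-shift separation of substrate and product. Tested at 25 uM in duplicate, then up to 50 uM; signal loss versus DMSO.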

Assay [4] addresses human Protein Tyrosine Phosphatase Receptor Type F (PTPRF), PTPRF (gene 5792) (UniProt P10586). Briefly: NVS_ENZ_hPTPRF: NovaScreen (NVS) Enzymatic Assay for human Protein Tyrosine Phosphatase Receptor Type F (PTPRF) (AID 2283213). Put shortly:
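Cell-free fluorescence enzyme assay with recombinant protein and substrate; product separated by electrophoretic mobility shift. Read 1 h after dosing, single 25 uM duplicate screen, then concentration-response up to 50 uM; loss of signal vs DMSO.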

In assay [5] the target is human Protein Tyrosine Phosphatase Receptor Type M (PTPRM), PTPRM (gene 5797) (UniProt P28827). Nature of the assay: NVS_ENZ_hPTPRM: NovaScreen (NVS) Enzymatic Assay for human Protein Tyrosine Phosphatase Receptor Type M (PTPRM) (AID 2283215). Put shortly: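 Read-out is fluorescence after electrophoretic separation of substrate and product, taken 1.33 h post-dosing with recombinant enzyme. Compounds screened at 25 uM in duplicate, then concentration series for actives; activity as signal loss relative to DMSO.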

For assay [6], the target named is human Raf-1 Proto-Oncogene, serine/threonine Kinase (RAF1), RAF1 (gene 5894) (UniProt P04049). Briefly: NVS_ENZ_hRAF1: NovaScreen (NVS) Enzymatic Assay for human Raf-1 Proto-Oncogene, serine/threonine Kinase (RAF1) (AID 2283216). The method in brief: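 Single-point screening at 25 uM (duplicate), followed by singleton concentration-response to 50 uM maximum for chemicals exceeding threshold. Enzyme activity from fluorescent substrate-product mobility-shift separation after 1 h, relative to DMSO.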

The target of assay [7] is human Sirtuin 2 (SIRT2), SIRT2 (gene 22933) (UniProt Q8IXJ6). Briefly: NVS_ENZ_hSIRT2: NovaScreen (NVS) Enzymatic Assay for human Sirtuin 2 (SIRT2) (AID 2283217). The method in brief:
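Single-point duplicate screen at 25 uM, then concentration-response (max 50 uM) for chemicals passing threshold. Enzyme activity of recombinant human SIRT2 measured after 1 hr by fluorescence with mobility-shift separation of product; DMSO baseline.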

Assay [8] has as its target human Tyrosine Protein Kinase Receptor Tie-2 (Tie2), TEK (gene 7010) (UniProt Q02763). Nature of the assay: NVS_ENZ_hTie2: NovaScreen (NVS) Enzymatic Assay for human Tyrosine Protein Kinase Receptor Tie-2 (Tie2) (AID 2283225). Put shortly: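 Substrate and product were separated by mobility shift and detected by fluorescence after a 1-hour reaction with recombinant Tie2. Chemicals passing a 25 uM single-point screen were titrated to a maximum of 50 uM. Results were normalized to DMSO baseline.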

For assay [9], the target named is human Vascular Endothelial Growth Factor Receptor 1 (VEGFR1), FLT1 (gene 2321) (UniProt P17948). Nature of the assay: NVS_ENZ_hVEGFR1: NovaScreen (NVS) Enzymatic Assay for human Vascular Endothelial Growth Factor Receptor 1 (VEGFR1) (AID 2283226). Put shortly:
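Kinase activity of recombinant human VEGFR1 was read by fluorescence after electrophoretic separation of product from substrate, 1 h post-dosing; initial duplicate single-point testing at 25 uM, followed by concentration-series follow-up, with DMSO as baseline.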

Assay [10] deals with human Protein Tyrosine Phosphatase Receptor Type C (PTPRC), PTPRC (gene 5788) (UniProt P08575). Nature of the assay: NVS_ENZ_hPTPRC: NovaScreen (NVS) Enzymatic Assay for human Protein Tyrosine Phosphatase Receptor Type C (PTPRC) (AID 2283212). The method in brief: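 Absorbance-based phosphatase activity of human PTPRC protein extracted from yeast was measured 1 h post-dosing. Compounds first tested at 25 uM in duplicate, then those passing threshold in singleton concentration series to 50 uM.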

The target of assay [11] is Tyrosine-protein phosphatase non-receptor type 13 (Homo sapiens) (UniProt Q12923). Nature of the assay: NVS_ENZ_hPTPN13: NovaScreen (NVS) Enzymatic Assay for human Protein Tyrosine Phosphatase Non-receptor Type 13 (PTPN13) (AID 2283205). Put shortly:
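Screened first at a single 25 uM in duplicate; compounds passing the threshold (e.g. 30% inhibition) were rerun in concentration series, top 50 uM. Recombinant enzyme, fluorescent substrate, mobility-shift separation, 0.5 h read. Data fitted as inhibition relative to DMSO.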

Assay [12] addresses human Protein Tyrosine Phosphatase Non-receptor Type 2 (PTPN2), PTPN2 (gene 5771) (UniProt P17706). Nature of the assay: NVS_ENZ_hPTPN2: NovaScreen (NVS) Enzymatic Assay for human Protein Tyrosine Phosphatase Non-receptor Type 2 (PTPN2) (AID 2283207). Put shortly:
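Activity measured as fluorescence after mobility-shift separation of substrate and product, 1 h after compound. Duplicate single-point 25 uM primary testing, concentration series for actives; inhibition scored as signal loss relative to DMSO baseline.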

The target in assay [13] is human Protein Tyrosine Phosphatase Non-receptor Type 4 (PTPN4), PTPN4 (gene 5775) (UniProt P29074). Nature of the assay: NVS_ENZ_hPTPN4: NovaScreen (NVS) Enzymatic Assay for human Protein Tyrosine Phosphatase Non-receptor Type 4 (PTPN4) (AID 2283208). Put shortly:
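Screened in duplicate at 25 uM, with hits then titrated to a top concentration of 50 uM. Recombinant Sf9-derived PTPN4 turnover was read by fluorescence with electrophoretic separation, 1.33 h after compound addition. DMSO served as baseline.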

The target in assay [14] is human Sirtuin 1 (SIRT1), SIRT1 (gene 23411) (UniProt Q96EB6). Briefly: NVS_ENZ_hSIRT1: NovaScreen (NVS) Enzymatic Assay for human Sirtuin 1 (SIRT1) (AID 2283219). Put shortly:
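Cell-free recombinant SIRT1 with a fluorescent substrate; substrate and product separated by electrophoretic mobility shift and read by fluorescence intensity, 1 h after dosing. Primary screen at 25 uM in duplicate; hits re-run in concentration-response up to 50 uM, relative to DMSO.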

The target of assay [15] is human SRC Proto-Oncogene, Non-receptor Tyrosine Kinase (SRC), SRC (gene 6714) (UniProt P12931). Nature of the assay: NVS_ENZ_hSRC: NovaScreen (NVS) Enzymatic Assay for human SRC Proto-Oncogene, Non-receptor Tyrosine Kinase (SRC) (AID 2283223). The method in brief: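 Compounds passing 30% inhibition at 25 uM (duplicate) were titrated to a top concentration of 50 uM. Enzyme activity read by fluorescence with mobility-shift substrate/product separation after 1 h; DMSO baseline.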

For assay [16], the target named is human Tropomyosin Receptor Kinase A (TRKA), NTRK1 (gene 4914) (UniProt P04629). Briefly: NVS_ENZ_hTrkA: NovaScreen (NVS) Enzymatic Assay for human Tropomyosin Receptor Kinase A (TRKA) (AID 2283224). The method in brief: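 Compounds were screened at 25 uM in duplicate, then concentration series to a 50 uM top for those meeting threshold (e.g. 30% inhibition). Enzyme was recombinant human TrkA, incubated 1 h. Product formation was quantified by fluorescence after mobility-shift separation.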

The target in assay [17] is human Vascular Endothelial Growth Factor Receptor 3 (VEGFR3), FLT4 (gene 2324) (UniProt P35916). Briefly: NVS_ENZ_hVEGFR3: NovaScreen (NVS) Enzymatic Assay for human Vascular Endothelial Growth Factor Receptor 3 (VEGFR3) (AID 2283229). The method in brief: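 Chemicals first run in duplicate at 25 uM, with actives re-tested in concentration series to a top of 50 uM. Recombinant VEGFR3 activity measured after 1 h via fluorescence with mobility-shift product separation; inhibition fitted relative to DMSO.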

Sequence of human Tyrosine Protein Kinase Receptor Tie-2 (Tie2), TEK (gene 7010) (Q02763 whole entry, looked up): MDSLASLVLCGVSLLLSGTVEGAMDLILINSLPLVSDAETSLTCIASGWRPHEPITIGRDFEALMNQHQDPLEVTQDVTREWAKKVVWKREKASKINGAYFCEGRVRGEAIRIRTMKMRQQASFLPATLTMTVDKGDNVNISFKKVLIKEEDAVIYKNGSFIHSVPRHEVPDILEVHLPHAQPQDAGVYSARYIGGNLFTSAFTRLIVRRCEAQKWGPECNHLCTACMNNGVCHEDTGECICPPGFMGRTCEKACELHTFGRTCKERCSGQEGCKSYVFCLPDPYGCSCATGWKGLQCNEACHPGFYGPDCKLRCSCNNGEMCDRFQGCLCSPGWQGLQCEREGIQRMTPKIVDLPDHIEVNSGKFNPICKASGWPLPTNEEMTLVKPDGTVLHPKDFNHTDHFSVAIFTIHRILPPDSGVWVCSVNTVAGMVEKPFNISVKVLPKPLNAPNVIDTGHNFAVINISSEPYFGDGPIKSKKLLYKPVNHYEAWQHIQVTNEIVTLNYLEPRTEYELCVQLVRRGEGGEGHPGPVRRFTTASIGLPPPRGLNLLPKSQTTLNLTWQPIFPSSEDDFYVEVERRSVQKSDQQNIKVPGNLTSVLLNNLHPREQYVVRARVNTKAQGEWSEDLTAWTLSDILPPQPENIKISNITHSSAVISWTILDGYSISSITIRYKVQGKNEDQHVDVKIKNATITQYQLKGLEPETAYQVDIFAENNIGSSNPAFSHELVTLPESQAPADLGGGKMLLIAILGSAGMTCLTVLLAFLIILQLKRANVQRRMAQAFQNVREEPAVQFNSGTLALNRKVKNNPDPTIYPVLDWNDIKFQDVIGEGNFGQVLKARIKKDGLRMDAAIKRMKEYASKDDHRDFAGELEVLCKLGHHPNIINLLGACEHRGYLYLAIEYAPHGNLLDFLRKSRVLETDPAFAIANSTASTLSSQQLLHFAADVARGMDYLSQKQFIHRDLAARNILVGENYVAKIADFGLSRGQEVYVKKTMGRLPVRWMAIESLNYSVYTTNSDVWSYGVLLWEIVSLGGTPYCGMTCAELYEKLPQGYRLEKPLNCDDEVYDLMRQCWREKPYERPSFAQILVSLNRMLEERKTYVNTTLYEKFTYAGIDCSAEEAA
Sequence of human Protein Tyrosine Phosphatase Non-receptor Type 9 (PTPN9), PTPN9 (gene 5780) (P43378 whole entry, looked up): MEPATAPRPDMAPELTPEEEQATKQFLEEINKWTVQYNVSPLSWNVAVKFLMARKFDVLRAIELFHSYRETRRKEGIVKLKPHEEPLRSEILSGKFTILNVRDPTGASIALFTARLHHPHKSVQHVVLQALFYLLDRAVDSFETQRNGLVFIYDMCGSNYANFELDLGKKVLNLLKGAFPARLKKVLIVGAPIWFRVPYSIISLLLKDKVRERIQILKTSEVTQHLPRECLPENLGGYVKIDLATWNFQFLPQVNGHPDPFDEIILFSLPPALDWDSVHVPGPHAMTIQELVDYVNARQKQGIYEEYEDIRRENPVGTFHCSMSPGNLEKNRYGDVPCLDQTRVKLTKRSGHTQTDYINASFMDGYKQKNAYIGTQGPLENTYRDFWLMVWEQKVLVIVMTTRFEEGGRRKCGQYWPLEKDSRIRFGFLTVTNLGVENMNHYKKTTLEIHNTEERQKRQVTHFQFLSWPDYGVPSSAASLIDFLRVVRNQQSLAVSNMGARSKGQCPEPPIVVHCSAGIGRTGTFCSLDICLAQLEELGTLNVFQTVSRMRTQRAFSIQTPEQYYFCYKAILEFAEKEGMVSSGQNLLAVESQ
Sequence of Tyrosine-protein phosphatase non-receptor type 12 (Homo sapiens) (Q05209 whole entry, looked up): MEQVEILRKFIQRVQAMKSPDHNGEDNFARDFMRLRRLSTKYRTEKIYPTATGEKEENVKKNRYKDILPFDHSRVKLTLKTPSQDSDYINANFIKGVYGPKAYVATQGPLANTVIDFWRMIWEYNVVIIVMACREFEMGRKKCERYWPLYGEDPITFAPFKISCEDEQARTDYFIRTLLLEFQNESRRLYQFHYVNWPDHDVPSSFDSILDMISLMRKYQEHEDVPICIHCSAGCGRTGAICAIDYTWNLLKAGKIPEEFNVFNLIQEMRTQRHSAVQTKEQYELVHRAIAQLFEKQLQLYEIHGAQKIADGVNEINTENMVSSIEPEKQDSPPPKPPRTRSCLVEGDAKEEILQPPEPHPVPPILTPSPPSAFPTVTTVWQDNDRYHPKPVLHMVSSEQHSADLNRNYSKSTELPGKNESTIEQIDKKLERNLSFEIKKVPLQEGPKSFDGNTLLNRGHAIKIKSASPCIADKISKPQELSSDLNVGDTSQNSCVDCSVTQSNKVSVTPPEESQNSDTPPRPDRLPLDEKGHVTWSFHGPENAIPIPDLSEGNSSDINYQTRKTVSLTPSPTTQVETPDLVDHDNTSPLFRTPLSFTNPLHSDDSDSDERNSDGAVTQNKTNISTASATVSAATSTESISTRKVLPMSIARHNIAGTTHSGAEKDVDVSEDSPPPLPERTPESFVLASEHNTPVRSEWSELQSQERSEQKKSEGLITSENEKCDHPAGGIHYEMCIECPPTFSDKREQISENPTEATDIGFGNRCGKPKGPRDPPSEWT
Sequence of human Protein Tyrosine Phosphatase Non-receptor Type 6 (PTPN6), PTPN6 (gene 5777) (P29350 whole entry, looked up): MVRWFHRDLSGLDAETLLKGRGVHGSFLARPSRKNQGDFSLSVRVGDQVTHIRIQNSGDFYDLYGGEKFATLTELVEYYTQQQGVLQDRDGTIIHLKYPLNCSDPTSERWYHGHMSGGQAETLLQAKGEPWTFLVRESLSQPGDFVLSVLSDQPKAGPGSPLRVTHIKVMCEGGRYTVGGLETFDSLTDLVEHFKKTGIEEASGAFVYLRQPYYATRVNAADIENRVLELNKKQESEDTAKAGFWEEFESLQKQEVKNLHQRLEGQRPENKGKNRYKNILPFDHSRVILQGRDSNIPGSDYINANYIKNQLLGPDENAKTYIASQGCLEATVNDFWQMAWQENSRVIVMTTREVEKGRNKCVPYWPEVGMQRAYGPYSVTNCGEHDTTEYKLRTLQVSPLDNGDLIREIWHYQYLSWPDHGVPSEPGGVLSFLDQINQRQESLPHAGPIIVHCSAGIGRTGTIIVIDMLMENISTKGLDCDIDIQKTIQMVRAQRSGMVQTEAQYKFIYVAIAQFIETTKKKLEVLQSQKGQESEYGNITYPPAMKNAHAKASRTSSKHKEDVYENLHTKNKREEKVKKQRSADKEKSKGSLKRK
Sequence of human Protein Tyrosine Phosphatase Receptor Type M (PTPRM), PTPRM (gene 5797) (P28827 whole entry, looked up): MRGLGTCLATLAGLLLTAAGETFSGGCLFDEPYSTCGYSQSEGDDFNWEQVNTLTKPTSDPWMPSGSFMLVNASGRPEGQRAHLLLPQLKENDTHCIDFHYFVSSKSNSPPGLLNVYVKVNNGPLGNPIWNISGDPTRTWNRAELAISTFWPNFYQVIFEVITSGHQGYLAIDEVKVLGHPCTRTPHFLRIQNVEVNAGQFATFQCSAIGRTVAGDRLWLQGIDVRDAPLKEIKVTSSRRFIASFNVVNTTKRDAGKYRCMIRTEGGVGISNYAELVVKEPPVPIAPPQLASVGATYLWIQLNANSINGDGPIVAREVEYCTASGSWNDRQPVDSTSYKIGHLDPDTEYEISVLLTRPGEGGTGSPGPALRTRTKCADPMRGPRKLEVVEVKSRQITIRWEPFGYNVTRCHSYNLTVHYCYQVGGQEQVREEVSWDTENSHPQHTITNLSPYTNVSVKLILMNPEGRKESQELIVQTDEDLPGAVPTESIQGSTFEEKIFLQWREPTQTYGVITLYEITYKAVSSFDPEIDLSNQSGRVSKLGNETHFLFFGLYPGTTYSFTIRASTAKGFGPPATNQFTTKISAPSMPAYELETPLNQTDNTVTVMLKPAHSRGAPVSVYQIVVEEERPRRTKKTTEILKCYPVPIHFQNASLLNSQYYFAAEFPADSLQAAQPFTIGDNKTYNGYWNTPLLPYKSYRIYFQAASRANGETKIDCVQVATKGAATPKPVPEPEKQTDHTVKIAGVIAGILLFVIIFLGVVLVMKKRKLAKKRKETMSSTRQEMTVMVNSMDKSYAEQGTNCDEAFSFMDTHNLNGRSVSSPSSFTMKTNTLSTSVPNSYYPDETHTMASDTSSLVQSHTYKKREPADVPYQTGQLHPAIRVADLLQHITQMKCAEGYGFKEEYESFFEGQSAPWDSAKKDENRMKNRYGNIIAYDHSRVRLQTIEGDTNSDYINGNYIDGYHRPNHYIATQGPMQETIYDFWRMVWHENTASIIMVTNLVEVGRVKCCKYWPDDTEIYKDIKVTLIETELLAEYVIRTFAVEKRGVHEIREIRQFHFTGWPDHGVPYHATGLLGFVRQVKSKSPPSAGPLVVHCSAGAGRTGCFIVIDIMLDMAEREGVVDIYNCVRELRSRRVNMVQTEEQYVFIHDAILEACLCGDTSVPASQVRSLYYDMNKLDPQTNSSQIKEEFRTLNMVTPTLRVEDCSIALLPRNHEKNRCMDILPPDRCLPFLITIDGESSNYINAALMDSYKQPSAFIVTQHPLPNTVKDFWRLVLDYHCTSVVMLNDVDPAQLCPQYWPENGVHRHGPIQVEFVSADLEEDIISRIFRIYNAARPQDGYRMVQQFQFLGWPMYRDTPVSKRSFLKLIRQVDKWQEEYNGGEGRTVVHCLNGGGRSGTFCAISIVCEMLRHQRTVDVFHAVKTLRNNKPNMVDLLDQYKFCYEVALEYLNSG
Sequence of human Protein Tyrosine Phosphatase Non-receptor Type 2 (PTPN2), PTPN2 (gene 5771) (P17706 whole entry, looked up): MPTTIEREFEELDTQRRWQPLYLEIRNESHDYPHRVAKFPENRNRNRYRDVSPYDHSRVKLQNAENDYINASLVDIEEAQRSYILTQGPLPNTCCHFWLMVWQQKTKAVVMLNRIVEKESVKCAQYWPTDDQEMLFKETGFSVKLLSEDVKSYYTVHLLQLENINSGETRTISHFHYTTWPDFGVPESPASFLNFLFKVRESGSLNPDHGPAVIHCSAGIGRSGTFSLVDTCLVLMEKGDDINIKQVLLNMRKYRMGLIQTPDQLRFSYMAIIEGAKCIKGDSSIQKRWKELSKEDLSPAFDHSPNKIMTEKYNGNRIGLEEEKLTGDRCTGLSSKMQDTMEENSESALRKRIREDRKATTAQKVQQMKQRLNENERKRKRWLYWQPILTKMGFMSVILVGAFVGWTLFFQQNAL

Consider `C[N+](C)(C)CC1CO1` (stereo unspecified), for which the result in assay [1] was inactive.
As to `CC(C)(C)OOC(=O)c1ccccc1`, the compound was classed as inactive in assay [1].
Take `CCN(CC)N=O`: the compound was classed as inactive in assay [2], in assay [3], in assay [4], in assay [5], in assay [6] and in assay [7]. In addition, the compound was called inactive in [8] and in assay [9].
In the case of `Clc1ccc(C(c2ccc(Cl)cc2)C(Cl)Cl)cc1`, the call in assay [1] was inactive.
On to `CCN(CC)CCO`, for which, in assay [3], the compound was called inactive.
Consider `CC(C)(OOC(C)(C)c1ccccc1)c1ccccc1`, for which the outcome in [1] was inactive.
With `Oc1ccc2ccc3cccc4ccc1c2c34`, the half-maximal activity concentration (AC50) (as a rule, the concentration at which the activity in the assay is half-maximal) in assay [2] is 1.22 µM (active); in assay [3] it was 1.44 µM (active); in assay [4] it was 16.5 µM (active); in assay [8], 13.6 µM (active).
As to `CO[C@@H]1[C@H](OC(=O)NC(=O)CCl)CC[C@]2(CO2)[C@H]1[C@@]1(C)O[C@@H]1CC=C(C)C`, in assay [2], the call was inactive.
In the case of `COC(=O)c1ccccc1N`, in [10], the compound was called inactive.
In the case of `ClC1=C(Cl)[C@]2(Cl)[C@H]3[C@H]([C@@H]4C=C[C@H]3C4)[C@@]1(Cl)C2(Cl)Cl`, the compound was called inactive in [3].
As for `CCNS(=O)(=O)C(F)(F)C(F)(F)C(F)(F)C(F)(F)C(F)(F)C(F)(F)C(F)(F)C(F)(F)F`, the result in assay [11], in assay [12], in assay [13], in assay [3], in assay [5] and in assay [14] was inactive. In addition, the outcome in assay [15], in assay [16], in assay [8] and in assay [17] was inactive.
Take `c1ccc2c(c1)oc1ccccc12`: the outcome in [12], in [1] and in [5] was inactive.
Regarding `CCC(C)c1ccc(O)cc1` (stereo unspecified), the compound was classed as inactive in assay [1].
For the compound `CC(C)(C)OOC(C)(C)CCC(C)(C)OOC(C)(C)C`, the AC50 in [1] is 39 µM (active).
Regarding `Nc1ccc(Cl)cc1N`, the AC50 in assay [10] was 16.2 µM (active).
As to `Clc1ccc(C(c2ccc(Cl)cc2)C(Cl)(Cl)Cl)cc1`, the outcome in [12], in assay [3] and in assay [1] was inactive. Further, the AC50 in assay [14] was 25 µM (active).
As for `CCCCCOC(=O)c1ccccc1C(=O)OCCCCC`, the outcome in assay [3] was inactive.
